Screening results: PubChem, National Center for Advancing Translational Sciences (NCATS)
Shown are actives, neighbours in structure and some others; about 1.3% of the full set was active somewhere.
PKM2 act = qHTS Assay for Activators of Human Muscle isoform 2 Pyruvate Kinase. Pyruvate kinase PKM (Homo sapiens), P14618. purified PKM2, Kinase-Glo ATP luminescence, activation; response scale: 0% is enzyme alone, no compound. Potency, µM (top dose mostly 57.5 µM), for inactives: at the highest dose activation, hits mostly activators. 260,000 tested, 0.34% active. AID 1631, 2009; active = well fitted activation curve with a large enough effect; inconclusive = small, poorly fitted or top-dose-only effect; inactive = no such curve, though single readings can be large or run the other way; note: potency is the fitted concentration of half-maximal effect; % is set by controls: 0 for no effect and ±100 for the full control effect; nearly all actives have a fitted effect of over 55% in size
Target sequence (P14618 whole entry, looked up, canonical isoform): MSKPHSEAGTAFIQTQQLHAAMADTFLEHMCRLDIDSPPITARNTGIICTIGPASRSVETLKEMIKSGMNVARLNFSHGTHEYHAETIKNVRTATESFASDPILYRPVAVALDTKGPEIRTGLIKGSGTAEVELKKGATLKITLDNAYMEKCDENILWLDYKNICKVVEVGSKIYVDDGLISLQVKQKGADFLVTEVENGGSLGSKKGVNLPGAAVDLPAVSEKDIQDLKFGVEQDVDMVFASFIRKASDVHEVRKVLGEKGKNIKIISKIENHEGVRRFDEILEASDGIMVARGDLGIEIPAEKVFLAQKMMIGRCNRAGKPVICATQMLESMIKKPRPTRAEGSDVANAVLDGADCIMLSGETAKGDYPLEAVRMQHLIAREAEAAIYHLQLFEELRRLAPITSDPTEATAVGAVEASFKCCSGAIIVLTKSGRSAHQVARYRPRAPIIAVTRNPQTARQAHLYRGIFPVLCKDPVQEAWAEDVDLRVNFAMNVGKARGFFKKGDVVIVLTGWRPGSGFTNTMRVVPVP
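Purified hPK-M2 (>95% pure) converted ADP (0.1 mM final) to ATP with 0.5 mM PEP in 50 mM imidazole pH7.2, KCl, MgCl2, Tween 20, BSA; 1 h at room temperature. ATP detected by Kinase-Glo luminescence.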
TRPML1 agonist = qHTS for Agonists of the Human Mucolipin Transient Receptor Potential 1 (TRPML1). Mucolipin-1 (Homo sapiens), Q9GZU1. TRPML1-expressing cells, Ca2+ dye fluorescence, FDSS. activation, % (no concentration beside the values). 410,000 tested, 0.12% active. AID 624414, 2012; note: 0% is about no effect
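In this qHTS format, compounds were pin-transferred onto Ca8-dye-loaded TRPML1-DL cells induced with Tet overnight, and intracellular Ca2+ fluorescence was recorded kinetically for 110 s after a 10 s baseline. A subsequent 4uM final 54-4 (EC80) addition followed by a second 110 s read served as the antagonist phase.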
TRPML1 inh = qHTS for Inhibitors of the Human Mucolipin Transient Receptor Potential 1 (TRPML1) | Mucolipin-1 (Homo sapiens), Q9GZU1 | TRPML1-inducible cells, Ca2+ dye fluorescence, FDSS; hits give low values; inhibition of EC80 agonist-evoked calcium signal | activity change, negative = inhibition, % (concentration not given with the values) | 390,000 tested, 0.02% active | AID 624415, 2012; in the data active = activity change below about -50%; inconclusive = between about -30% and that limit;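 note: stimulus is agonist 54-4 at its EC80 concentration; % is set by controls: 0 for no effect and ±100 for the full control effect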
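TRPML1-DL cells, Tet-induced overnight (~16 h, 37 °C) at 1,500 cells/well, were loaded with Ca8 no-wash dye plus quencher for 45-90 min at room temperature. Compounds were pinned during FDSS kinetic reading; agonist 54-4 at EC80 (4 uM final) then added.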
IL2 activator = qHTS of IL-2 Activators; AID 652025, 2013; 360,000 tested, 0.065% active; activation, % (series mostly up to about 46 µM); IL-2 activation reporter assay, cell-based qHTS; stimulated with anti-CD3/CD4/CD28 beads; in transgenic mouse T cells; note: 0% is about no effect
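Unstimulated transgenic mouse T cells preincubated 60 min with compound, then stimulated with anti-CD3/anti-CD4-coated beads plus anti-CD28 for 18 h at 37 degrees C. IL-2 response read as EGFP and DsRed fluorescence by plate cytometry.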
BRCA1 expr act = qHTS Assay to Identify Small Molecule Activators of BRCA1 Expression; MCF7-BRCA1-FFLuc reporter, luminescence, 48 h; response scale: scaled: vehicle 0%, 10 µM genistein 100%; Potency, µM (doses to about 46.1 µM), inactives show at the highest dose activation, usual class: activators; 380,000 tested, 1.1% active; AID 624202, 2012; active = well fitted activation curve with a large enough effect; inconclusive = small, poorly fitted or top-dose-only effect; inactive = no such curve, though single readings can be large or run the other way; note: potency is the fitted concentration of half-maximal effect; nearly all actives have a fitted effect of over 80% in size
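Using MCF7 cells harboring a BRCA1 firefly luciferase reporter, plated 2 h before compound pinning, the screen measured luminescence after 48 h incubation. Responses were normalized to DMSO and 10 microM genistein, then fitted for concentration-effect.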
PTAP TSG101 blk = qHTS Assay for Iinhibitors of HIV-1 Budding by Blocking the Interaction of PTAP/TSG101; Fluorescence polarization, FITC-PTAP peptide / Tsg101 binding; 340,000 tested, under 10 active; Potency, µM (titrated, usually from 115 µM), without a hit: top-dose activity change, negative = inhibition, hits mostly inhibitors; Tumor susceptibility gene 101 protein (Homo sapiens), Q99816; active = well fitted inhibition curve with a large enough effect in the main read-out, with a control signal flat, not every such curve was filed as active; inconclusive = small, poorly fitted or top-dose-only effect, or effect the other way, or a change in a side signal; inactive = no such curve, though single readings can be large or run the other way; note: potency is the fitted concentration of half-maximal effect; % of control where 0% means no effect
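Tsg101 binding domain (10 uM final) was mixed with compound and a FITC-labeled PTAP peptide (50 nM final) in HEPES pH 7.5 buffer with NaCl, Tween 20, EDTA and TCEP; fluorescence polarization was read after 20 min at r.t.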
The depositor's hits bear a star; ? = inconclusive; . = not tested or not shown. Cut-off read from the data, not from the text of the source, unless noted: active = activation above about 50%; inconclusive = mostly about 30% to 49%; inactive = weaker than that.

SMILES	PKM2 act	TRPML1 agonist	TRPML1 inh	IL2 activator	BRCA1 expr act	PTAP TSG101 blk
Cc1cc(Br)ccc1OCC(=O)N1CCCCCC1	-16%	0	3	0	26%	-7%
Cc1c(CC(=O)NC(C)C)c(=O)oc2cc3c(cc12)CCC(C)(C)O3	.	1	17	-1	11µM*	0%
O=C(COc1ccccc1C(=O)Nc1cccc(F)c1)Nc1ccc(Br)cc1	.	0	.	.	-11%	.
Cc1cc(/C=N/NC(=O)c2cccc([N+](=O)[O-])c2)c(C)n1-c1ccccc1	-1%	2	-6	2	13µM*	-3%
Cc1cc(C(=O)COC(=O)c2ccc(O)cc2)c(C)n1Cc1ccco1	19%	0	0	-2	2.8µM*	-1%
Cc1ccc(-c2noc(-c3ccc(NC4CCCC4)c([N+](=O)[O-])c3)n2)cc1	.	1	-11	.	0%	.
CCOC(=O)CCCC(=O)N1CCN(/[N+]([O-])=N/Oc2ccc([N+](=O)[O-])cc2[N+](=O)[O-])CC1	.	2	-10	.	-3%	.
CC(C)CC(=O)Nc1c(C(=O)N2CCN(c3ccccc3F)CC2)oc2ccccc12	.	1	-2	.	.	.
CC1(C)CC(=O)c2c(O)cc(OCc3ccc(Br)cc3)cc2O1	-6%	5	48	0	3.5µM*	-3%
COc1ccc(NC(=O)C/C(C)=N/NC(=O)c2cccs2)c([N+](=O)[O-])c1	10%	1	4	0	14%	-1%
O=C(Nc1ccc2c(c1)C(=O)c1ccccc1-2)c1ccccc1	.	0	0	0	2.8µM*	1%
CCOC(=O)c1c(C)c(C(=O)NCc2cccs2)c(C)n1C	-3%	0	-57*	-2	3%	-5%
CN(C)c1ccc(N=Nc2ccc(S(N)(=O)=O)cc2)cc1	11%	-1	5	0	2µM*	0%
O=c1[nH]c(CN2CCN(c3ccccc3O)CC2)nc2scc(-c3ccccc3Cl)c12	20%	1	62	-2	-35%	1%
Cc1cc(C)n2nc(SCC(=O)N3CCc4ccccc43)nc2n1	10%	2	-16	0	1%	-2%
CC(C)c1ccc2c(c1)NC(c1ccc(F)cc1)=NC(c1cccs1)=N2	.	-1	-4	.	.	.
CCC1CCCCN1S(=O)(=O)c1ccc(NC(=O)C2CC(=O)N(C(C)(C)C)C2)cc1 (stereo not given)	.	0	-14	-4	11µM*	-2%
CCn1nnnc1-c1ccc(OC)c(S(=O)(=O)Nc2ccc(C)c(C)c2)c1	16µM*	1	8	-1	0%	0%
CC(=O)c1c(C)[nH]c(C(=O)Nc2ccc(C)c(S(=O)(=O)Nc3ccc(C)cc3C)c2)c1C	18µM*	.	.	-4	-85%	-9%
CN(C(=O)CSc1ccc2c(c1)OCCO2)c1ccccc1	.	-2	4	0	10µM*	-2%
Cc1n[nH]c(C)c1N1C(=O)c2cccc3c(N4CCCCCC4)ccc(c23)C1=O	2%	61*	-8	?	-18%	?
CC(=O)c1sc(-c2ccc(Cl)cc2)cc1N	7%	-1	5	1	41%	0%
O=C(N/N=C/c1ccccc1[N+](=O)[O-])c1cccs1	4%	0	17	-1	?	-2%
Brc1ccc(-c2nc(-c3ccncc3)no2)cc1	.	.	.	1	?	-1%
CCN(CC)c1ccc2cc(-c3nnc(-c4ccccc4)o3)c(=O)oc2c1	-4%	72*	-15	12	1.4µM*	?
SMILES	PKM2 act	TRPML1 agonist	TRPML1 inh	IL2 activator	BRCA1 expr act	PTAP TSG101 blk
Cc1onc(-c2ccccc2)c1C(=O)NNC(=S)NC(=O)c1ccc(Cl)cc1Cl	0%	91*	18	4	-63%	-3%
CSC1=NC=C(C#N)C2=NC(c3ccc(Cl)cc3)NN12 (stereo not given)	.	0	.	0	10%	.
CCN=C1S/C(=C\c2cn(CC)c3ccccc23)C(=O)N1CC	5%	-1	-4	-4	-6%	0%
CC1(C)OC(=O)C2(Cc3ccccc3N3CCCC32)C(=O)O1 (stereo not given)	.	0	39	.	33%	.
COc1ccc(Cl)cc1NC(=O)CN(C)C(=O)c1ccc(N2CCCCCC2)c([N+](=O)[O-])c1	.	-1	-23	-3	-57%	-2%
CC1=CC(C)(C)N(C(=O)CN2C(=O)c3ccccc3C2=O)c2ccccc21	5%	96*	-4	-2	9%	-6%
Cc1ccc(-c2noc(C3CCCCC3)n2)cc1	1%	0	-6	0	10µM*	-2%
COC(=O)c1ccc(OCC(=O)c2cccc(OC)c2)cc1	-3%	2	-14	-3	2µM*	-10%
CCN1C(=O)/C(=C/N2CCc3ccccc32)SC1=S	2%	1	21	1	3.2µM*	?
CC(C)C[C@H](N)c1nnc(SCc2ccc(Cl)cc2Cl)o1	.	0	3	.	0%	.
N#CCCN1CCN(C(=S)c2ccc(-c3cccc(Cl)c3)o2)CC1	?	2	50	1	10µM*	-4%
CC(C)c1ccc(NC(=O)CCNS(=O)(=O)c2ccc3c(c2)oc(=O)n3C)cc1	.	0	-13	.	.	.
N#CC1=C2C=Cc3ccccc3N2CCCC1=O	-4%	-1	22	0	2.5µM*	-6%
S=C(Nc1ccc(Br)cc1)Nc1ccc2c(c1)OCCO2	-3%	0	-1	-3	11µM*	0%
O/N=C/c1ccc(OCc2ccccc2)c(Cl)c1	1%	0	-5	-3	10µM*	-6%
COc1ccc(N2C(=O)c3ccccc3NC2c2ccc(OC)c(CSc3ccccn3)c2)cc1 (stereo not given)	0%	1	-4	-2	67%	-8%
CCn1c(SCC(=O)Nc2cccc(C)c2)nc2nc3c(cc2c1=O)COC(C)(C)C3	14µM*	0	0	0	-27%	0%
Cc1ccc(NC(=S)NC2CCCC2)c(C)c1	-2%	-1	-4	0	44%	4%
O=C(NC1CCCC1)c1cc(-c2ccccc2Cl)on1	-2%	2	3	0	?	-2%
O=C(NNC(=O)c1cccs1)c1ccccc1	-1%	1	-2	-2	53%	-3%
Clc1ccccc1N1CCN(c2ncnc3c2c(-c2ccccc2)cn3-c2ccccc2)CC1	.	59*	-3	.	.	.
CN(C)c1ccc(/C=C2/CCc3ccccc32)cc1	.	2	.	.	-24%	.
